Screening data as filed in PubChem.
CYP2C19 act = activators of human cytochrome P450 2C19. P33261. activation factor at 5 µM. recombinant CYP2C19, luciferin-H EGE luminescence; stronger effect = higher value; 0 = fully inhibited enzyme, 1 = untreated enzyme. 96,000 tested, under 10 active;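 active = activation factor of at least 2 at 5 µM in the primary screen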
Cav32 inh = human Cav3.2 channel inhibition, primary screen; Cav3.2-expressing cells, Fluo-4 calcium fluorescence FDSS; stronger effect = lower value; 4% of 100,000 active; AID 449739; B-score at 10 µM;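 active = single-dose well whose peak fluorescence ratio is a statistical outlier from its plate by either plate-standardised score or position-corrected B-score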
CYP2C9 inh = blocks human cytochrome P450 2C9; CYP2C9 Supersomes, luciferin-H conversion, luminescence; 20% of 96,000 active; inhibition, % at 5 µM; P11712;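 active = blocking of liver enzyme CYP2C9 beyond about 50% at 5 µM, limit read from the data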
CYP2C9 activ = activators of human CYP2C9; P11712; recombinant CYP2C9, luciferin-H conversion, luminescence; stronger effect = higher value; factor 1 = untreated enzyme, 0 = blocked; activation factor at 5 µM; 1.4% of 96,000 active;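 active = activation factor of 2 or more for CYP2C9 at a 5 µM dose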
CYP2C19 inh = inhibitors of human CYP2C19 | P33261 | CYP2C19 Supersomes, luciferin-H EGE luminescence, 30 min | inhibition, % at 5 µM | 21% of 96,000 active | AID 778;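 active = CYP2C19 inhibition above a set limit at 5 µM in the primary screen, cut at about 50% in these data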
A number is an active result. Hits are enriched below; roughly 27% of the tested compounds scored in any of these assays.

`COc1ccc(NC(=O)c2ccc(COc3ccccc3OC)o2)cc1OC` gave CYP2C19 act inactive, Cav32 inh inactive, CYP2C9 inh inactive, CYP2C9 activ inactive and CYP2C19 inh inactive.
For Cc1cccn2c(=O)c(C=Nc3c(C)n(C)n(-c4ccccc4)c3=O)c(N3CCCC3)nc12 the results were CYP2C19 act inactive, CYP2C9 inh inactive, CYP2C9 activ inactive and CYP2C19 inh inactive.
Screening O=C(CCn1nnc(-c2cccs2)n1)N1CCc2ccccc2C1 returned CYP2C19 act inactive, Cav32 inh inactive, CYP2C9 inh inactive, CYP2C9 activ inactive and CYP2C19 inh inactive.
Screening COC(=O)c1cc(COc2ccc3c4c(c(=O)oc3c2)CCC4)c(C)o1 returned CYP2C19 act inactive, CYP2C9 inh inactive, CYP2C9 activ inactive and CYP2C19 inh inactive.
For CCN(CC)c1ccc2cc(-c3nnc(-c4ccncc4)o3)c(=O)oc2c1 the results were CYP2C19 act inactive, Cav32 inh -4.02, CYP2C9 inh inactive, CYP2C9 activ inactive and CYP2C19 inh inactive.
CN(C)C(CNC(=O)NC1CCCCC1)c1cccnc1 (stereo unspecified) was read as CYP2C19 act inactive, Cav32 inh inactive, CYP2C9 inh inactive, CYP2C9 activ inactive and CYP2C19 inh inactive.
`O=C(CCc1nc(-c2ccccc2F)no1)Nc1ccc(Oc2ccccc2)cc1` gave CYP2C19 act inactive, Cav32 inh inactive, CYP2C9 inh inactive, CYP2C9 activ inactive and CYP2C19 inh inactive.
CCOC(=O)C1=C(N)c2ccccc2CC1C(C)C (stereo unspecified) was read as CYP2C19 act inactive, CYP2C9 inh 81, CYP2C9 activ inactive and CYP2C19 inh 96.
For CS(=O)(=O)N(CC(O)CON=C1c2ccccc2-c2ccccc21)c1ccc(F)cc1 (stereo unspecified) the results were CYP2C19 act inactive, Cav32 inh inactive, CYP2C9 inh inactive, CYP2C9 activ inactive and CYP2C19 inh inactive.
Screening Cc1onc(-c2ccccc2Cl)c1C(=O)N1CCN=C1SCc1cccnc1 returned CYP2C19 act inactive, Cav32 inh inactive, CYP2C9 inh 94, CYP2C9 activ inactive and CYP2C19 inh 97.
For CN(C)S(=O)(=O)c1cccc(C(=O)Nc2ccccc2Cl)c1 the results were CYP2C19 act inactive, Cav32 inh inactive, CYP2C9 inh inactive, CYP2C9 activ inactive and CYP2C19 inh inactive.
For C=CCOC(=O)C1=C(C)NC(SCC(=O)N(CC)CC)=C(C#N)C1c1ccco1 (stereo unspecified) the results were CYP2C19 act inactive, Cav32 inh inactive, CYP2C9 inh 80.4, CYP2C9 activ inactive and CYP2C19 inh 68.9.
`CCN1C(=O)c2cccc3c(S(=O)(=O)Nc4ccccn4)ccc1c23` gave CYP2C19 act inactive, Cav32 inh inactive, CYP2C9 inh 64.9, CYP2C9 activ inactive and CYP2C19 inh inactive.
Screening Cc1nc2ncnn2c(C)c1CCC(=O)Oc1ccccc1 returned CYP2C19 act inactive, Cav32 inh inactive, CYP2C9 inh inactive, CYP2C9 activ inactive and CYP2C19 inh inactive.
COC(=O)CN1C(=O)S/C(=C/c2ccc(N3CCCCC3)o2)C1=O was read as CYP2C19 act inactive, Cav32 inh -7.93, CYP2C9 inh inactive, CYP2C9 activ inactive and CYP2C19 inh inactive.
CC1Oc2ccccc2N(CC(=O)N(Cc2ccccc2)Cc2ccccn2)C1=O (stereo unspecified) was read as CYP2C19 act inactive, Cav32 inh inactive, CYP2C9 inh 65.1, CYP2C9 activ inactive and CYP2C19 inh 60.7.
For CCCC(=O)NC(=S)Nc1ccccc1C(F)(F)F the results were CYP2C19 act inactive, Cav32 inh inactive, CYP2C9 inh 50.0, CYP2C9 activ inactive and CYP2C19 inh 54.9.
For COc1ccccc1-c1noc(-c2ccccc2)n1 the results were CYP2C19 act inactive, CYP2C9 inh inactive, CYP2C9 activ inactive and CYP2C19 inh 52.
For CC(OC(=O)CCc1nc2ccccc2[nH]c1=O)C(=O)c1ccccc1 (stereo unspecified) the results were CYP2C19 act inactive, Cav32 inh inactive, CYP2C9 inh 67, CYP2C9 activ inactive and CYP2C19 inh 96.
`N#CC1(Cc2ccc([N+](=O)[O-])cc2)c2ccccc2C=CN1C(=O)c1ccccc1` (stereo unspecified) gave CYP2C19 act inactive, CYP2C9 inh 68, CYP2C9 activ inactive and CYP2C19 inh 68.
COc1ccc(NC(=O)CSc2nnc(C3CCCCC3)n2-c2ccccc2)cc1 was read as CYP2C19 act inactive, Cav32 inh -6.15, CYP2C9 inh inactive, CYP2C9 activ inactive and CYP2C19 inh inactive.
`CC1CC(C)CN(CCCNC(=O)c2csc3c2CCCC3)C1` (stereo unspecified) gave CYP2C19 act inactive, Cav32 inh inactive, CYP2C9 inh inactive, CYP2C9 activ inactive and CYP2C19 inh inactive.
`O=C(CSc1nc2ccccc2c(=O)[nH]1)c1ccccc1` gave Cav32 inh inactive.
N#CCCN1CCN(C(=S)c2ccc(-c3cc(Cl)ccc3Cl)o2)CC1 was read as CYP2C19 act inactive, CYP2C9 inh inactive, CYP2C9 activ 2.7 and CYP2C19 inh inactive.
CCOC(=O)COc1ccc(S(=O)(=O)Nc2ccc3c(c2)OCO3)cc1 was read as CYP2C19 act inactive, Cav32 inh inactive, CYP2C9 inh 67.2, CYP2C9 activ inactive and CYP2C19 inh 86.4.
For CCSc1nnc(NC(=O)CSc2c(Cl)cccc2Cl)s1 the results were CYP2C19 act inactive, Cav32 inh inactive, CYP2C9 inh inactive, CYP2C9 activ inactive and CYP2C19 inh inactive.
For CCCSc1nc(N)cc(=O)[nH]1 the results were CYP2C19 act inactive, Cav32 inh inactive, CYP2C9 inh inactive, CYP2C9 activ inactive and CYP2C19 inh inactive.
`CC1CCN(C(=O)CN(c2ccc3c(c2)OCO3)S(C)(=O)=O)CC1` gave CYP2C19 act inactive, Cav32 inh inactive, CYP2C9 inh inactive, CYP2C9 activ inactive and CYP2C19 inh inactive.
`O=C(NC1CCCCC1)c1ccc(S(=O)(=O)NCc2cccnc2)cc1` gave CYP2C19 act inactive, Cav32 inh inactive, CYP2C9 inh inactive, CYP2C9 activ inactive and CYP2C19 inh inactive.
For CCn1c(SCC(=O)Nc2cc(OC)ccc2OC)nnc1C1CCCCC1 the results were CYP2C19 act inactive, Cav32 inh inactive, CYP2C9 inh inactive, CYP2C9 activ inactive and CYP2C19 inh 69.0.
Screening CCn1c(SCC(=O)N2CCCCC2)nc2c(c1=O)SC(C)C2 (stereo unspecified) returned CYP2C19 act inactive, Cav32 inh inactive, CYP2C9 inh 68.8, CYP2C9 activ inactive and CYP2C19 inh inactive.
`COc1ccc(C)cc1NC(=O)c1nnn(CCc2ccccc2)c1N` gave CYP2C19 act inactive, Cav32 inh inactive, CYP2C9 inh inactive, CYP2C9 activ inactive and CYP2C19 inh inactive.
Screening O=C(COC(=O)Cc1cn2ccsc2n1)NC12CC3CC(CC(C3)C1)C2 returned CYP2C19 act inactive, Cav32 inh inactive, CYP2C9 inh inactive, CYP2C9 activ inactive and CYP2C19 inh 59.
